Measured values taken from PubChem BioAssay (NCATS).
Records with an inconclusive call do not appear. Entries that show only a call come without a potency. Activity calls are given as the source filed them. The call rests on the fitted dose curve; in most records, active means well fitted curve in the direction sought with a large enough effect; inconclusive means small, poorly fitted or top-dose-only effect, or another doubt; inactive means no such curve, though single readings can be large; an effect the other way counts as inactive or inconclusive.

Key:
[1] = tested on: Zika virus NS2B-NS3 protease; experiment: Primary screen GU AMC qHTS for Zika virus inhibitors (AID 1347154); further: nearly all actives have a fitted effect of over 70% in size
Procedure, shortened: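 Unlinked Zika NS2B hydrophilic domain/NS3 protease domain noncovalent complex (25 nM final) in 10 mM Tris-HCl pH 8.0, 0.01% Tween 20, with AMC peptide substrate. Fluorescence (ex 340, em 450 nm) change over 15 min, room temperature; percent inhibition fitted to 4-parameter Hill equation.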

[2] = tested on: Zika virus NS2B-NS3 protease (linked construct); experiment: Primary screen NINDS Rhodamine qHTS for Zika virus inhibitors (AID 1347160); conditions: outcome: dose series up to 57.1 µM unless noted; further: nearly all actives have a fitted effect of over 55% in size
Procedure, shortened: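 Percent inhibition, normalized to uninhibited and enzyme-free controls, is fitted to a 4-parameter Hill equation. Fluorescence change comes from a 15-min cleavage of 1.5 microM bis-peptide Rhodamine110 substrate by 25 nM linked NS2B-NS3 at room temperature.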

[3] = tested on: Zika virus NS2B-NS3 protease (unlinked complex); experiment: Primary screen GU Rhodamine qHTS for Zika virus inhibitors: Unlinked NS2B-NS3 protease assay (AID 1347159); further: nearly all actives have a fitted effect of over 60% in size
Procedure, shortened: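 Compounds, tested up to 114 microM, were incubated for 15 minutes with 25 nM unlinked NS2B-NS3 protease at pH 8.0. Cleavage of 1.5 microM Rhodamine110 substrate was then followed by fluorescence for 15 minutes.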

SMILES	Potency [1]	outcome [2]	Potency [3]
CCNC(=O)NCCCOc1cccc(CN2CCCCC2)c1	inactive	inactive	–
O=C(O)Cc1ccccc1Oc1ccc(Cl)cc1Cl	inactive	inactive	inactive
CC[N+]1(CC)CCC(=C(c2ccccc2)c2ccccc2)C1C (stereo not drawn)	inactive	inactive	–
CCN1C(=O)c2ccccc2C1Nc1ccc(OCCN2CCCCC2)cc1 (stereo not drawn)	inactive	inactive	inactive
CC(=O)OCC(=O)Nc1cc(C#N)cc(NC(=O)COC(C)=O)c1Cl	inactive	inactive	inactive
CN1[C@@H]2CC[C@H]1CC(NC(=O)n1c(=O)[nH]c3ccccc31)C2 (stereo partly drawn)	–	inactive	–
C=CCOc1cc(Cl)ccc1C(=O)NCCN(CC)CC	–	inactive	inactive
CC(=O)Nc1ccn(C2COC(COC(=O)c3ccccc3)O2)c(=O)n1 (stereo not drawn)	–	inactive	inactive
